# According to PubChem BioAssay AID743279 (National Center for Advancing Translational Sciences (NCATS), 2014):
# Screen size: about 360,000 compounds; about 17,000 (4.7%) were called active. Not shown: some 5% with an inconclusive outcome. Rule as the data show it: active = activity change below about -50%; inconclusive = mostly about -30% to -49%; inactive = weaker than that. This excerpt belongs to a sample that is enriched for actives.
# Test: qHTS for Inhibitors of Inflammasome Signaling: IL-1-beta AlphaLISA Primary Screen
# Settings: THP-1 LPS/ATP IL-1B secretion, 16 h; at 57.5 µM, hits give low values
# Method in brief: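 Secreted IL-1B measured by AlphaLISA bead assay after 16 h compound exposure of THP-1 cells; compounds (final up to 57.5 uM) added 1 h before LPS (250 ng/mL) and ATP (1.25 mM) stimulation; lower signal means less secretion.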
# % is scaled to controls: 0 for no effect and ±100 for the full control effect.
row,SMILES,activity change
1,CC(C)=C1SC(N2CCN(c3cccc(C)c3)CC2)=NC1=O,-56.9% (active)
2,CNS(=O)(=O)c1cnccc1N1CCN(c2cccc(C)c2)CC1,-2.21% (inactive)
3,CCn1c(SCC(=O)NCC2CCCO2)nc2ccccc21 (centres undefined),31.3% (inactive)
4,CC(=O)NS(=O)(=O)c1ccc(N/C(N)=N/c2nc(C)cc(C)n2)cc1,34.9% (inactive)
5,COc1ccccc1OCC(=O)OCc1cc(-c2ccco2)on1,1.02% (inactive)
6,CC(=O)C[C@@H]1OC[C@H](C)N1S(=O)(=O)c1ccc(C)cc1,-13.9% (inactive)
7,O=S1(=O)C[C@@H](N2CCN(CCO)CC2)[C@H](COCc2ccccc2)N1,-19.7% (inactive)
8,Cn1nc(N)c2ncc(C(Cl)(Cl)Cl)nc21,-5.29% (inactive)
9,Cc1ccc(N2CCN(C(=O)c3cccs3)CC2)c(C)c1,-56% (active)
10,CCOc1ccc2[nH]c(=S)sc2c1,32.5% (inactive)
11,Cc1ccc(Nc2nc(N)nc(CN3CCN(Cc4ccccc4)CC3)n2)cc1Cl,0% (inactive)
12,COc1ccc(N2CC(C(=O)NCCN3C(=O)S/C(=C\c4cccnc4)C3=O)CC2=O)c(OC)c1 (centres undefined),-26.5% (inactive)
13,COc1cc(OC)cc(C(=O)NCCCn2ccnc2)c1,20.1% (inactive)
14,COc1ccc(CC(N)c2csc(NC(=O)Nc3ccc(C(C)C)cc3)n2)cc1 (centres undefined),-108% (active)
15,CCOc1ccccc1NC(=S)C(=C([O-])c1ccc2c(c1)OCCO2)[n+]1ccc(CC)cc1,3.49% (inactive)
16,COc1ccccc1CN1CCN(C(c2ccccc2)c2ccccc2)CC1,-16.2% (inactive)
17,CCN(/N=C/c1ccc(N(C)C)cc1)c1nc2ccccc2[nH]1,-29.3% (inactive)
18,Cc1nn(Cc2ccc(Cl)cc2)c(Cl)c1/C=N/NC(=O)CNc1ccccc1F,-13.7% (inactive)
19,CN1OC[C@@H]2CN(C(=O)c3cccnc3)[C@H](c3ccc(N4CCCCC4)cc3)C[C@@H]21,3.15% (inactive)
20,O=C(CSc1ccc([N+](=O)[O-])cn1)Nc1ccc(N2CCOCC2)c(Cl)c1,-12.5% (inactive)
21,CCCCCn1nnnc1C1c2ccccc2C(=O)N1Cc1ccco1 (centres undefined),0% (inactive)
22,O=C(NC1CCN(Cc2ccccc2)CC1)c1ccc(Oc2cc(Cl)cc(Cl)c2)o1,-70.1% (active)
23,COc1cc(OC)cc(-c2nnc(N(C)C(=O)c3ccncc3)s2)c1,-18.8% (inactive)

row,SMILES,activity change
1,COc1ccc(C(C(=O)NC2CCCCC2)N(C(=O)c2snc(C(N)=O)c2N)c2ccccc2OC)cc1 (centres undefined),-4.36% (inactive)
2,COc1ccc(C(C)(O)c2nc(-c3cc(F)cc(F)c3)cs2)cc1 (centres undefined),42.9% (inactive)
3,COc1ccc(-c2cc(-c3ccc(N)cc3)nc(N)c2C#N)cc1OC,0% (inactive)
4,COc1ccccc1NC(=O)c1cc(Cl)nnc1Cl,-97.2% (active)
5,Cc1nc(-c2ccccc2)sc1C(=O)/C=C/c1ccccc1,-84.3% (active)
6,O=C1CC[C@@H](C(=O)N2CSC[C@@H]2C(=O)Nc2ccc(C(F)(F)F)cc2)N1,-1.13% (inactive)
7,Nc1cc(=O)n(Cc2ccccc2)c(=O)n1Cc1ccccc1,-0.791% (inactive)
8,CCCCCc1c(C)nc(N2CCN(Cc3ccc4c(c3)OCO4)CC2)[nH]c1=O,-0.641% (inactive)
9,CC(C)(C)CC(C)(C)NCC(O)COCCOc1ccc(Br)cc1 (centres undefined),-99.4% (active)
10,COc1ccc2oc(=O)c(C(=O)N3CCCc4ccccc43)cc2c1,-74% (active)
11,CCCCCNC(=O)C1C(=O)Nc2ccccc2C(=O)N1C(C)(C)C (centres undefined),6.47% (inactive)
12,O=C(Nc1ccc(F)c([N+](=O)[O-])c1)C1CC(=O)N(Cc2ccccc2)C1 (centres undefined),-91% (active)
13,NC(=S)NN=Cc1ccc(OC(=O)COc2cc(Cl)c(Cl)cc2Cl)cn1,119% (inactive)
14,COC(=O)c1ccccc1NC(=O)Cc1ccccc1OC,7.67% (inactive)
15,Cc1cc2cc3n(c2nn1)N=C(Cl)CC3,-81.1% (active)
16,CCCOc1ccc(C(=O)C(CCC(CNCC)C(=O)c2ccc(OCCC)cc2)CNCC)cc1 (centres undefined),-94% (active)
17,COc1ccc(C2OC(CCc3ccccc3)Cc3[nH]c(=S)[nH]c(=O)c32)cc1 (centres undefined),-10.2% (inactive)
18,CC(=O)c1ccccc1NC(=O)COC(=O)C1COc2ccccc2O1 (centres undefined),22.8% (inactive)
19,Cc1ccc2c(c1)C1CN(C)CCC1N2C(=S)Nc1ccc(Cl)cc1Cl (centres undefined),-84.8% (active)
20,Cc1ccc(-c2csc(NC(=O)C3=COCCO3)n2)cc1C,-88.1% (active)
21,O=C(Nc1cc(F)ccc1F)c1ccc2c(=O)n3c(nc2c1)CCC3,-13.9% (inactive)
22,CN(C)CCNC(=O)Nc1cccc(Cl)c1Cl,2.19% (inactive)
23,Cc1cc(C)cc(OCC(=O)O/N=C(\N)Cc2ccc([N+](=O)[O-])cc2)c1,-24.7% (inactive)

row,SMILES,activity change
1,CC(C)NC(=O)C1(C)CCCCN1Cc1cccc(C(F)(F)F)c1 (centres undefined),12.4% (inactive)
2,Cc1ccc(-c2csc(C(C#N)=C(O)CN3CCN(C(=O)c4ccco4)CC3)n2)cc1,-7.72% (inactive)
3,CCN1C(=O)N[C@@H](c2ccccc2)C(C(=O)OC)=C1C,15% (inactive)
4,Cc1n[nH]c(=O)c2c(NC(=O)CSc3ccccc3F)oc(C)c12,-0.579% (inactive)
5,CC(=O)C[C@@H]1OC[C@H](CO)N1S(=O)(=O)c1ccc(C)cc1,5.63% (inactive)
6,CN(C)CCN(C(=O)C1CCCCC1)c1nc2cc3c(cc2s1)OCO3,-5.98% (inactive)
7,CC(=O)C12CC(C)=C(C)CC1CC1C3CCC4=CC(=O)CCC4(C)C3CCC12C (centres undefined),-14.2% (inactive)
8,Cc1ccc(-n2c(SCC(=O)N3c4ccccc4Sc4ccccc43)nnc2-c2ccncc2)cc1,-10.1% (inactive)
9,N#Cc1ccc(/C=C2\CCn3c2nc2cc(C(=O)O)ccc2c3=O)cc1,-13.5% (inactive)
10,C#CCOc1ccccc1/C=C1/C(=O)ON=C1C,-15% (inactive)
11,COC(=O)c1cc(S(=O)(=O)NC2CCN(Cc3ccccc3)CC2)cn1C,-1.73% (inactive)
12,COC(=O)CSc1nnc(NC(=O)CCc2ccccc2)s1,12.3% (inactive)
13,Cc1nnc(NC(=O)C(c2ccccc2)c2ccccc2)s1,-5.78% (inactive)
14,CCCNC(=O)C1(C)CCN(C(=O)c2ccc(F)cc2Cl)C1 (centres undefined),16.4% (inactive)
15,CNC(=O)N1c2ccccc2C=Cc2ccccc21,0% (inactive)
16,Fc1ccc(-c2ccc(-c3nn4c(-c5ccco5)nnc4s3)o2)cc1,-8.52% (inactive)
17,O=C(/C=C/c1ccc(N2CCOCC2)cc1)c1ccccc1,-239% (active)
18,COc1cc(NC(=O)CSc2ccc(-c3cccnc3)nn2)cc(OC)c1,-13.8% (inactive)
19,O=C(Nc1cccnc1)c1ccc(Cl)cc1[N+](=O)[O-],0% (inactive)
20,CN(C)c1nc(=Nc2cccc(Cl)c2)ss1,-9.51% (inactive)
21,Cc1cc(=O)oc2c3c(cc(OCC(=O)NCCC(=O)N[C@@H](C)C(=O)O)c12)OC(C)(C)CC3,-0.546% (inactive)
22,COc1ccccc1-n1nnnc1S(=O)(=O)Cc1ccc(Cl)cc1,-119% (active)
23,CC(C)CCn1cnc2c1c(=O)n(CC(=O)NC(N)=O)c(=O)n2Cc1ccccc1,-1.43% (inactive)

row,SMILES,activity change
1,CC(=O)Nc1nc2ccccc2n1Cc1ccc(C)cc1,-12.8% (inactive)
2,CS(=O)(=O)c1cccc(-c2ccc3nncn3c2)c1,11.3% (inactive)
3,CC(C)(C)c1ccc(/C=C2\SC(=O)N=C2N)cc1,3.39% (inactive)
4,Cc1nc(Nc2ccccc2C)c2cnn(C)c2n1,5.45% (inactive)
5,CCCCCCNC(=O)O[C@]12C[C@@H](C(=O)OC)[C@@H](C(=O)OC)C[C@@]1(O)CN(S(=O)(=O)c1ccc(C)cc1)C2,11.6% (inactive)
6,COc1ccccc1C(=O)c1ccccc1C(=O)c1ccccc1,-7.51% (inactive)
7,Cc1cc([N+](=O)[O-])ccc1NC1CCCC1,-6.41% (inactive)
8,Fc1ccc(NC(=S)N2CCc3[nH]c4ccccc4c3C2)cc1,11.5% (inactive)
9,CC(=C/c1ccccc1)/C=N/NC(=O)c1cc(C)oc1C,-1.83% (inactive)
10,CCOC(=O)CSc1nc(N2CCOCC2)c2c(c1C#N)CC(C(C)C)OC2 (centres undefined),56.1% (inactive)
11,CC(C)C[C@@H]1COc2cc(N3CCC[C@@H]3CO)ccc2S(=O)(=O)N1,24.4% (inactive)
12,CC(C)=CCCC1(C)C=Cc2c(ccc3c2[nH]c2cc(O)c(C)cc23)O1 (centres undefined),-71.6% (active)
13,Cc1ccc(S(=O)(=O)NCC(=O)N(CC(=O)NC(C)(C)C)Cc2cccs2)cc1,14.4% (inactive)
14,CCc1ccc(C2C(C#N)=C(N)Oc3n[nH]c(CC(=O)OC)c32)cc1 (centres undefined),-9.71% (inactive)
15,COc1cccc(NC(=O)CSc2nccn(-c3ccc4c(c3)OCCO4)c2=O)c1,-15.5% (inactive)
16,COc1ccc(OC)c(C2C3=C(N=c4s/c(=C\c5cccc(O)c5)c(=O)n42)c2ccccc2CC3)c1 (centres undefined),-55.4% (active)
17,COc1cc(NC(=O)C2=C(C)OCCS2)c(Cl)cc1C(=O)NCCCN1CCCC(C)C1 (centres undefined),-28.6% (inactive)
18,Cc1sc2nc(-c3ccccc3F)oc(=O)c2c1C,43.9% (inactive)
19,COc1cccc(CN(C)CC2CCCN(CCc3ccc(Cl)cc3)C2)c1OC (centres undefined),-90.5% (active)
20,Cc1ccc(N2CCN(c3ccc([N+](=O)[O-])cn3)CC2)c(C)c1,-8.34% (inactive)
